Data as given in PMC5540273 (PLoS ONE, 2017).

How the values were obtained:
Settings in all cases: concentration: 1 μM, replicates: in singlicate; n = 1
[1] = tested on: TLK1
[2] = tested on: TLK2
[3] = tested on: TNIK
[4] = tested on: TNK1
[5] = tested on: TNK2
[6] = tested on: TNNI3K
[7] = tested on: T1, TRKA
T1 construct: gene NTRK1

[8] = tested on: TRKB
[9] = tested on: T2, TRKC
T2 construct: gene NTRK3

[10] = tested on: TRPM6
[11] = tested on: TSSK1B
[12] = tested on: TSSK3
[13] = tested on: TTK
[14] = tested on: TXK
[15] = tested on: TYK2(JH1domain-catalytic)
[16] = tested on: TYK2(JH2domain-pseudokinase)
[17] = tested on: TYRO3
[18] = tested on: ULK1
[19] = tested on: ULK2
[20] = tested on: ULK3
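Also: KINOMEscan kinase panel screen.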

Row | Compound | %Inh [1] [%] | %Inh [2] [%] | %Inh [3] [%] | %Inh [4] [%] | %Inh [5] [%] | %Inh [6] [%] | %Inh [7] [%] | %Inh [8] [%] | %Inh [9] [%] | %Inh [10] [%] | %Inh [11] [%] | %Inh [12] [%] | %Inh [13] [%] | %Inh [14] [%] | %Inh [15] [%] | %Inh [16] [%] | %Inh [17] [%] | %Inh [18] [%] | %Inh [19] [%] | %Inh [20] [%]
1 | CC(C)c1cc(-c2ccc3c(N)n[nH]c3c2)nc(N)n1 [GSK2250882] | 2 | 0 | 14 | 0 | 14 | 0 | 0 | 0 | 0 | 0 | 6 | 20 | 10 | 0 | 20 | 2 | 0 | 6 | 0 | 9
2 | Cn1cncc1C(=O)NC1CCN(c2ccnc(Nc3ccc(F)cc3)n2)C1 (stereo not shown) [GSK1379717] | 18 | 0 | 0 | 0 | 10 | 0 | 0 | 17 | 48 | 31 | 6 | 0 | 0 | 100 | 13 | 20 | 0 | 6 | 0 | 17
3 | CCCCc1nn2ncccc2c1-c1ccnc(NC2CC2)n1 [GW684374] | 15 | 7 | 0 | 0 | 0 | 0 | 0 | 6 | 0 | 25 | 0 | 9 | 0 | 0 | 6 | 32 | 0 | 0 | 0 | 0
4 | CS(=O)(=O)CCNCc1nc(-c2ccc3ncnc(Nc4ccc(OCc5ccccc5)c(Cl)c4)c3c2)cs1.Cl [GW582764] | 0 | 0 | 0 | 4 | 14 | 0 | 0 | 41 | 54 | 0 | 19 | 8 | 0 | 6 | 30 | 35 | 0 | 5 | 0 | 3
5 | Fc1ccc(-c2nc[nH]c2-c2ccncc2)cc1 [SB-217360] | 0 | 0 | 51 | 0 | 0 | 0 | 0 | 0 | 4 | 6 | 0 | 0 | 0 | 0 | 2 | 22 | 0 | 20 | 27 | 16
6 | Cc1cccc2c(-c3ccncn3)c(-c3ccc(F)cc3)nn12 [GW515532] | 6 | 0 | 8 | 0 | 0 | 0 | 2 | 0 | 7 | 0 | 16 | 0 | 14 | 12 | 30 | 24 | 0 | 19 | 0 | 10
7 | CNC(=O)c1ccc(C)c(-n2c(C)cc(OCc3ccc(F)cc3F)c(Br)c2=O)c1 | 0 | 0 | 0 | 0 | 0 | 0 | 0 | 0 | 0 | 0 | 0 | 0 | 0 | 0 | 0 | 0 | 0 | 0 | 0 | 0
8 | Cc1ccc(NC(=O)Nc2ccccc2)cc1-c1ccc(C(=O)Nc2ccncc2)cc1 [GSK1398471] | 19 | 4 | 0 | 18 | 13 | 49 | 23 | 0 | 0 | 27 | 0 | 0 | 2 | 0 | 0 | 0 | 15 | 12 | 0 | 7
9 | Cl.Cl.Cl.N#Cc1ccc(CCNc2nccc(-c3cccc(CN4CCNCC4)c3)n2)cc1 [GSK2137462] | 9 | 3 | 3 | 4 | 5 | 18 | 56 | 0 | 0 | 0 | 0 | 5 | 14 | 2 | 0 | 0 | 23 | 11 | 12 | 2
10 | Nc1nccc(-c2c(-c3ccc(F)cc3)ncn2C2CCN(Cc3ccccc3)CC2)n1 [SB-219980] | 0 | 0 | 96.5 | 35 | 10 | 0 | 0 | 0 | 0 | 0 | 0 | 0 | 0 | 0 | 7 | 49 | 15 | 31 | 0 | 22
11 | c1ccc(-c2ccnc3[nH]ccc23)cc1 [SB-693578] | 7 | 0 | 8 | 0 | 9 | 11 | 22 | 67 | 37 | 0 | 28 | 2 | 6 | 28 | 63 | 73 | 0 | 33 | 0 | 33
12 | O=c1cc(N2CCOCC2)nc2n(Cc3cccc(Cl)c3Cl)c3ccccc3n12 [GSK2299009] | 2 | 0 | 1 | 6 | 9 | 17 | 18 | 0 | 0 | 36 | 10 | 20 | 8 | 0 | 0 | 0 | 0 | 18 | 0 | 2
13 | Nc1cccc(-c2ccc3c(N)n[nH]c3c2)n1 [GSK2192730] | 33 | 21 | 24 | 0 | 0 | 0 | 0 | 0 | 0 | 18 | 0 | 10 | 6 | 17 | 12 | 17 | 0 | 5 | 0 | 18
14 | CNc1nc(-c2ccc3c(N)n[nH]c3c2)cc(N2C[C@@H](C(=O)Nc3ccccc3)CC[C@H]2C)n1 [GSK2298859] | 0 | 0 | 0 | 0 | 3 | 0 | 77 | 2 | 0 | 0 | 0 | 6 | 21 | 10 | 22 | 13 | 0 | 0 | 0 | 0
15 | COc1ccc(-c2coc3ccc(-c4nnc(C)o4)cc23)cc1 | 12 | 6 | 0 | 0 | 0 | 0 | 0 | 0 | 0 | 0 | 0 | 0 | 0 | 0 | 0 | 0 | 0 | 0 | 0 | 0
16 | O=C(Nc1n[nH]c2cc(-c3ccsc3)ccc12)C1CC1 [SB-732932] | 0 | 0 | 61 | 0 | 8 | 0 | 87 | 39 | 38 | 0 | 13 | 27 | 35 | 5 | 9 | 0 | 14 | 21 | 6 | 32
17 | Cc1cnc(N)c(/C=C/c2cncc(C(=O)NCCc3ccc(Cl)cc3Cl)c2)c1.Cl [GSK190937] | 0 | 0 | 9 | 0 | 11 | 0 | 35 | 0 | 0 | 0 | 6 | 0 | 0 | 4 | 0 | 9 | 0 | 0 | 0 | 0
18 | Cc1ccc(NC(=O)Nc2ccccc2F)cc1-c1ccc(C(=O)Nc2ccncc2)cc1 [GSK1398477] | 6 | 0 | 10 | 10 | 34 | 53 | 10 | 0 | 0 | 21 | 3 | 11 | 22 | 8 | 0 | 0 | 9 | 8 | 0 | 0
19 | Fc1ccc(-c2nn3cccc(F)c3c2-c2ccncc2)cc1 [GW475620] | 0 | 0 | 32 | 0 | 12 | 0 | 15 | 0 | 2 | 0 | 0 | 14 | 14 | 5 | 22 | 9 | 0 | 12 | 0 | 12
20 | COc1ccc(Nc2nccc(N3CCC(NC(=O)C(C)c4ccc(Cl)cc4)C3)n2)cc1 (stereo not shown) [GSK1379735] | 0 | 0 | 10 | 0 | 15 | 6 | 19 | 0 | 11 | 1 | 1 | 24 | 29 | 21 | 28 | 1 | 22 | 9 | 9 | 9
21 | COc1cc2ncnc(Nc3cccc(Br)c3)c2cc1OC.Cl [GI230329] | 0 | 0 | 10 | 0 | 8 | 15 | 45 | 32 | – | 0 | 0 | 16 | 0 | 4 | – | 23 | 3 | 9 | 0 | 17
